Screens from PubChem.
In the library only some 0.51% were active in any assay of this set; here they are far more common.
FMDV FLuc: antivirals against foot and mouth disease virus. FMDV antiviral cell assay, firefly luciferase signal. Potency, µM (titrated, usually from 57.5 µM), actives largely listed as inhibitors. 120,000 compounds, 0.23% hits. AID 1745856; note: nearly all actives have a fitted effect of over 60% in size
FMDV RLuc: FMDV antiviral activity by Renilla signal; FMDV replicon cells, Renilla luciferase signal; Potency, µM (series often up to 57.5 µM), actives largely listed as inhibitors; 120,000 compounds, 0.32% hits; AID 1745857; note: nearly all actives have a fitted effect of over 55% in size
Hits are given with their value; 0 = inactive; ? = inconclusive; [ ] = another dose, or the depositor's remark. Calls come from the whole dose curve.

SMILES	FMDV FLuc	FMDV RLuc
O=C(Nc1ccncc1)c1ccc(-c2ccccc2)cc1	0	3.16µM
Cc1cccc(COc2ccc(/C=C(\C#N)c3nc4ccccc4[nH]3)cc2)c1	0	?
Cn1c(=O)c2c(nc(SCC(=O)O)n2Cc2cccc(Cl)c2)n(C)c1=O	0	0
CN(C)CCn1c(=O)n(CC(=O)O)c(=O)c2c3c(sc21)COC(C)(C)C3	0	0
O=C(Nc1cccc2cccnc12)c1ccc(F)cc1	0	0
C=C(Br)CN1CCN(C(=O)CN2CCCC2)CC1	0	0
CCc1cccc(C)c1Nc1c(-c2cc(OC)c(O)c(OC)c2)nc2cnccn12	0	0
Cc1ccc(NC(=O)C(C#N)C(=O)CCC(C)C)c(C)c1 (stereo not given)	0	0
Cc1ccc(NC(=O)CN(c2ccnn2C(C)C)S(=O)(=O)c2ccccc2)cc1	0	0
O=C/C=C/c1ccc([N+](=O)[O-])cc1	0	0
Cc1cccc(NC(=O)CC2(C(=O)O)CCCCC2)c1	0	0
O=C(O)c1ccc(-c2cccc3ccccc23)s1	0	0
O=C(Nc1ccc(Br)cc1F)c1ccc2nc(N3CCOCC3)sc2c1	0	0
Cc1cccc(Cn2c(NCCCO)nc3c2c(=O)n(C)c(=O)n3C)c1	0	0
O=S(=O)(/C(=C/c1ccc2ccccc2c1)c1nc2ccccc2[nH]1)c1ccccc1	35µM	16µM
CCN(CC)c1ccc(NC(=O)c2sc3nc4c(cc3c2N)CN(C)CC4)cc1	0	0
Cc1ccc(NCc2nc3ccccc3n2CCOc2ccccc2C)cc1	0	0
Cn1c(=O)c2c(nc(NCCc3ccccc3)n2Cc2cccc(Br)c2)n(C)c1=O	0	0
CNC(=O)NC(=O)CNc1ccccc1N(C)Cc1ccccc1	0	0
Cc1ccc(NC(=O)COC(=O)c2ccc3ccccc3n2)c(C)c1	?	22µM
Cc1sc(NC(=O)c2ccco2)nc1-c1ccc2c(c1)N(C)C(=O)CO2	0	0
Cc1cc(C)c([N+](=O)[O-])cc1[N+](=O)[O-]	0	0
COc1cc(/C=C/C(=O)c2ccc(CC(C)C)cc2)cc(OC)c1O	0	0
CCOc1ccccc1NC(=O)Cn1nc(N2CCN(c3ccccc3)CC2)ccc1=O	0	0
CC(Oc1cccc(F)c1)C(=O)NCCc1ccccn1 (stereo not given)	0	0
SMILES	FMDV FLuc	FMDV RLuc
Cc1nc2cc(NC(=O)c3cccc(Cl)c3)ccc2o1	0	0
CC(NC(=O)C1CCOCC1)c1ccc(Cl)s1 (stereo not given)	0	0
CCCC1CCC(c2ccc(C(=O)Oc3cncc(Cl)c3)cc2)CC1 (stereo not given)	0	0
COc1ccc(/C=C2\OC(=O)c3ccccc32)cc1OC	0	0
CCCCS(=O)(=O)c1oc(-c2cccs2)nc1S(=O)(=O)c1ccc(F)cc1	28µM	0
CN1C(C(=O)NCc2ccc(F)cc2)=C(c2ccccc2)c2cc(Cl)ccc2S1(=O)=O	0	0
O=S(=O)(Nc1nc2ccccc2nc1Nc1ccccc1)c1ccc(Cl)s1	4.47µM	?
CCOC(=O)c1ccc(OCc2ccccc2C#N)cc1	0	0
O=C(O)c1cc(NCc2ccc(OCc3ccccc3)cc2)ccc1N1CCOCC1	?	28.2µM
Cc1ccc(CNS(=O)(=O)c2ccc(-c3cnc(C4CC4)o3)cc2)cc1	0	0
Cc1cc(N2CCOCC2)nc(Nc2ccc(NC(=O)CCc3ccccc3)cc2)n1	5.01µM	3.98µM
COc1ccc(C)cc1CNCc1ccco1	0	0[1.06 µM]
O=C(Nc1ccccc1O)c1cc(-c2ccncc2)nc2ccccc12	0	0
O=C(Nc1ccncc1)c1cccc(OCc2ccc(F)cc2)c1	?	6.31µM
CCN(CC)c1cc(C)nc(Nc2ccc(NS(=O)(=O)c3ccc(OC)c(OC)c3)cc2)n1	?	0
CCC(C)C(=O)Nc1nc(-c2c(C)[nH]c3ccccc23)cs1 (stereo not given)	0	0
CCOC(=O)c1ccc(Oc2nc(C)nc3c2oc2ccccc23)cc1	0	0
CCc1ccc(OCc2nnc(SCc3cc(=O)c4ccccc4[nH]3)n2CC)cc1	?	15.8µM
CCCCSCC(O)CSc1nc(-c2ccccc2)cc(-c2ccc(C)cc2)c1C#N (stereo not given)	0	0
C=C(C)Cn1c(SCCc2ccccc2)nc2c1c(=O)n(C)c(=O)n2C	0	0
COc1ccc(COCC(O)COc2ccccc2-c2nc3ccccc3s2)cc1 (stereo not given)	0	0
O=C(N/N=C/c1cccs1)c1cccc(N/N=C/c2cccs2)c1	0	0
N#Cc1c(NC(=O)CSc2nccn2Cc2ccccc2)sc2c1CCC2	0	0
O=[N+]([O-])c1ccc(NC(c2ccccc2)c2ccccn2)c2ccncc12 (stereo not given)	0	0
COc1ccc(-c2onc(C)c2C)cc1S(=O)(=O)N(C)Cc1ccco1	31.6µM	?
SMILES	FMDV FLuc	FMDV RLuc
CCOc1ccc2nc(SCC(=O)N3CCN(S(=O)(=O)c4ccccc4)C3C(C)C)[nH]c2c1 (stereo not given)	25.1µM	?
CCN1C(=O)COc2ccc(-c3nc(NC(=O)c4ccccc4)sc3C)cc21	14.1µM	10µM
Cc1ccc2nc(-c3ccc4ccccc4c3)cc(C(=O)O)c2c1	0	?
COc1ccc(N2CCN(C(=O)CCc3c(C)nc4cc(-c5ccc(OC)cc5OC)nn4c3C)CC2)cc1	0	0
O=C(Nc1c(Cl)cccc1Cl)C1=C(c2ccccc2)S(=O)(=O)CCO1	?	15.8µM
Cc1ccc(N/N=C/c2ccc(Br)cc2)cc1Cl	0	0
CCc1ccccc1NC(=O)c1ccc(Cn2nc(N3CCN(c4ccccc4)CC3)ccc2=O)o1	?	31.6µM
O=c1[nH]c(=O)n(Cc2ccccc2)c2c1C(C(F)(F)F)(C(F)(F)F)N=C(c1cccs1)N2	20µM	?
Cn1c(=O)c2c(nc(NCCO)n2Cc2cccc(Br)c2)n(C)c1=O	?	13µM
COc1ccccc1CCNC(=O)Cn1ccc2cc(S(=O)(=O)N3CCCCC3)ccc21	0	28.2µM
Cc1cc(Nc2ccccc2)nc(Nc2ccc(NC(=O)c3ccc(Cl)cc3)cc2)n1	14µM	13µM
CC(=O)c1c(C)[nH]c(C(=O)OC(C)c2nc(-c3ccccc3)no2)c1C (stereo not given)	?	28.2µM
COc1ccc(-c2nc(C(=O)N3CCN(C(C#N)c4ccc(F)cc4)CC3)cs2)cc1OC (stereo not given)	0	0
Cc1nc2nc(SCC(=O)Nc3cccc(Cl)c3C)[nH]c2cc1Br	0	0
N#Cc1ccc(CN2CCN(C(=O)C3CC=CCC3)CC2)cc1 (stereo not given)	0	0
CC(=O)c1c(C)[nH]c(C(=O)OC(C)c2nnc(-c3cccc(C)c3)o2)c1C (stereo not given)	0	0
Cc1cccc(N2CCN(S(=O)(=O)c3csc(C(N)=O)c3)CC2)c1C	13µM	8.9µM
C/C(Cl)=C\C[N+]1(C/C=C(\C)Cl)CCCCC1	0	0
Cc1ccccc1-n1nnnc1SCc1nc(N)c2ccccc2n1	0	0
CC12CC[C@H]3[C@@H](CCC4(O)CC(O[N+](=O)[O-])CCC34CO[N+](=O)[O-])C1(O)CCC2C1=CC(=O)OC1 (stereo not given in full)	?	10µM
CCC(C)S(=O)(=O)c1oc(-c2cccs2)nc1S(=O)(=O)c1ccccc1 (stereo not given)	31.6µM	0
CCc1c(C)sc2c1CCN(C(=O)Nc1ccc(F)c(Cl)c1)C2c1ccc(F)cc1 (stereo not given)	35µM	?
O=C(Nc1ccc(S(=O)(=O)N2CCCCC2c2cccnc2)cc1)c1ccc(Br)cc1 (stereo not given)	25µM	?
COc1ccc(Nc2nc3ccccc3nc2NS(=O)(=O)c2ccc(Cl)s2)cc1	0	0
CCc1ccc(OCCn2c(C3CC(=O)N(Cc4ccc(F)cc4)C3)nc3ccccc32)cc1 (stereo not given)	0	?
Cc1cc(C(O)(C(F)(F)F)C(F)(F)F)cc(C)c1OC(=O)c1ccccc1F	0	0
Cn1c(=O)c2c(nc(NCc3ccccc3)n2Cc2ccccc2)n(C)c1=O	0	0
O=C(CN1CCN(CC(=O)NC2CCCCC2)CC1)Nc1ccc(Cl)c(C(F)(F)F)c1	0	0
